Most compounds without a hit are left out; they make up all but 9.2% or so of the library.
FLuc modulator = counter-screen for miR-21 project: firefly luciferase inhibitors or activators. Potency, µM (doses to about 57.5 µM), for the others: top-dose activity change, negative = inhibition, most hits filed as inhibitors. P08659. purified FLuc, Km substrates, luminescence inhibition. hit rate 6.9% among 360,000. AID 588342;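 note: plate controls were vehicle for no effect and reference inhibitor for full effect; nearly all actives have a fitted effect of over 55% in size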
Target sequence (P08659 whole entry, looked up): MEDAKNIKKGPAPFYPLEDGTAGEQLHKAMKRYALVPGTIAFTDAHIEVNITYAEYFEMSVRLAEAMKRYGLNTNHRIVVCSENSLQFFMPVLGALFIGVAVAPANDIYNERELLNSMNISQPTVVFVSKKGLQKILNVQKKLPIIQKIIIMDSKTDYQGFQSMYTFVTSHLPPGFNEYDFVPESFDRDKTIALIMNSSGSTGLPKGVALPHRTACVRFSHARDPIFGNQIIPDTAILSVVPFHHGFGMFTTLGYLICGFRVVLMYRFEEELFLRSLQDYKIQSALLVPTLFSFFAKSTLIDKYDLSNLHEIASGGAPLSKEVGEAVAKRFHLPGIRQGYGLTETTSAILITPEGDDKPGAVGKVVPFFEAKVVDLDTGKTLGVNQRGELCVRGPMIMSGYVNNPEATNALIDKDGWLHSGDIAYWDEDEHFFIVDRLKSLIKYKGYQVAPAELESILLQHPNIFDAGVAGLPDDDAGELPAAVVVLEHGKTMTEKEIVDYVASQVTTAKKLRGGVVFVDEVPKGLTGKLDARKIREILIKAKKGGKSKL
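Purified P. pyralis luciferase, 10 nM final, with Km-level 10 uM D-luciferin and 10 uM ATP in 50 mM Tris acetate pH 7.5, 10 mM Mg acetate, 0.01% Tween-20, 0.05% BSA; 6-point qHTS titration about 60 µM downward; luminescence read.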
SMN2 splice up = enhancers of SMN2 splice variant expression; Potency, µM (doses to about 46.1 µM), inactives show at the highest dose activity change, positive = activation, most hits filed as activators; hit rate 2.8% among 210,000; AID 1458; HEK293 SMN2-luciferase splicing reporter, luminescence, 30-36 h; note: % of control where 0% means no effect; nearly all actives have a fitted effect of over 55% in size
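HEK293 cells carry an SMN2 […]–luciferase reporter in which exon 7 inclusion puts luciferase in frame. Cells were plated 10-12 h before compound addition, then incubated 30-36 h at 37C. ONE-Glo luminescence was read; sodium butyrate at 4.5 mM final served as control.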
Rab9 prom act = activates the Rab9 promoter. AID 485297. Huh7 Rab9 promoter-luciferase reporter, luminescence, 24 h. hit rate 2.8% among 320,000. Potency, µM (doses to about 9.22 µM), for the others: at the highest dose activation, negative = inhibition, most hits filed as activators; note: % of control where 0% means no effect; nearly all actives have a fitted effect of over 60% in size
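Rab9 promoter-driven luciferase in stably transfected Huh7 cells; 1500 cells/well rested 2 h, exposed to compound in DMSO for 24 h at 37 °C, 5% CO2. Luminescence read 10 min after adding luciferase reagent at ambient temperature.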
ELG1 genotoxic = inducers of genotoxicity in HEK293T ELG1-luciferase cells | AID 504466 | hit rate 1.3% among 330,000 | Potency, µM (titrated, usually from 46 µM), inactives show top-dose activity change, positive = activation, actives largely listed as activators | HEK293T ELG1-luciferase reporter, luminescence, 16 h; note: % of control where 0% means no effect; nearly all actives have a fitted effect of over 60% in size
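Genotoxicity was scored as increased ELG1-luciferase reporter signal, measured by ONE-Glo luminescence (30 min, room temperature). Compound or vehicle exposure of the HEK293T reporter cells lasted 16 hr at 37°C.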
NPC1 prom act = NPC1 promoter activation. Potency, µM (titrated, usually from 9.22 µM), for the others: at the top dose activation, hits mostly activators. hit rate 2.4% among 320,000. Huh7 NPC1 promoter luciferase reporter, 24 h; note: % of control where 0% means no effect; nearly all actives have a fitted effect of over 60% in size
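Huh7 cells stably carrying NPC1 promoter–luciferase, plated in Opti-MEM with 10% FBS for 2 h, were exposed to compound in DMSO for 24 h at 37 °C; luciferase reagent was added for 10 min and luminescence read.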
ELG1 repair inh = blocks ELG1-dependent DNA repair in HEK293T cells | HEK293T ELG1-luciferase reporter, luminescence, 16 h; DNA damage induced by 5-fluorouridine | Potency, µM (titrated, usually from 46.1 µM), for inactives: at the highest dose activity change, negative = inhibition, actives largely listed as inhibitors | hit rate 2.3% among 330,000 | AID 504467; note: % is set by controls: 0 for no effect and ±100 for the full control effect; nearly all actives have a fitted effect of over 55% in size
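DMSO vehicle served as the neutral condition. Each well held 2,000 cells given 5-fluorouridine plus compound; after 16 hr at 37 °C/5% CO2, ONE-Glo was added and luciferase measured 30 min later.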
Starred values were filed as active, the others as inactive; ? = inconclusive; / = no result shown; [ ] = dose if it differs, or a comment. Calls come from the whole dose curve; as a rule, active = well fitted curve in the direction sought with a large enough effect; inconclusive = small, poorly fitted or top-dose-only effect, or another doubt; inactive = no such curve, though single readings can be large; an effect the other way counts as inactive or inconclusive. Potency is the fitted concentration of half-maximal effect.

SMILES	FLuc modulator	SMN2 splice up	Rab9 prom act	ELG1 genotoxic	NPC1 prom act	ELG1 repair inh
CC(=O)N[C@H](C(=O)N[C@@H](C)C(=O)N[C@H](C#N)CC(=O)O)C(C)C	-1.2%	/	2.3%	/	0.1%	/
CC(=O)c1c(C)[nH]c(C(=O)N2CCN(c3ccc(F)cc3)CC2)c1C	-0.7%	-24.2%	2.1%	-1.8%	1.4%	-8.2%
COc1ccc(C(=O)c2cn(Cc3ccc(C)cc3)c3cc4c(cc3c2=O)OCO4)cc1	0.9%	-13.4%	/	/	/	/
Clc1ccc(-n2nnnc2-c2cnc(-c3ccncc3)nc2-c2cccs2)cc1	-12.3%	21.8%	-2.5%	-4.0%	-7.3%	?
O=C(O)c1cc(N/N=C/c2ccc(OCc3ccccc3)cc2)ccc1Cl	6.75µM*	11.2µM*	0.562µM*	?	2.51µM*	?
CN(C)c1ccc(-c2cc(O)c3ncccc3c2)cc1	15.1µM*	/	-1.7%	16.4µM*	-6.9%	?
c1ccc(Cn2c(-c3ccccc3)nc3nc4ccccc4nc32)cc1	-11.6%	-23.4%	-2.0%	-5.7%	-0.4%	20.6µM*
CCn1c(C)nc2cc(C(=O)N/N=C/c3ccc(O)cc3)ccc21	15.1µM*	21.3%	-3.1%	9.5%	0.8%	?
COc1ccc(C(=O)Sc2ccc(C)cc2)cc1OC	6.75µM*	17.4%	-6.5%	-9.4%	-4.0%	0.0%
COC(=O)c1nnn(-c2cccc(C)c2)c1N	1.1%	10.4%	/	/	/	/
CCOC(=O)c1c(S(=O)(=O)N2CCC(C(=O)Nc3cccc(C#N)c3)CC2)c(C)n(C)c1C	-7.9%	/	/	/	/	/
Cc1ccc(NC(=S)c2ccccc2)cc1	4.78µM*	-0.3%[1.84 µM]	2.51µM*	?	?	?
CC(C)(C)C(=O)/C=C(\N)c1ccccn1	-8.2%	13.3%	-0.1%	4.9%	-0.5%	?
FC(F)Sc1ccc(NC(=S)NC2CCCC2)cc1	13.5µM*	?	3.16µM*	5.6%	26.9%	5.0%
CCOc1ccc(CC(=O)Nc2sc(Cc3ccccc3)cc2C(N)=O)cc1OCC	-2.5%	-18.4%	-0.7%	-4.3%	1.0%	-6.0%
COc1ccccc1N=c1sc2ccccc2n1C	-7.1%	-25.3%	-2.4%	5.6%	0.5%	12.3%
CCN(CC)S(=O)(=O)c1ccc2c(c1)N(CC(=O)N1CCN(c3cccc(C)c3C)CC1)C(=O)CO2	2.1%	/	/	/	/	/
CCOc1ccc(/C=N/NC(=O)c2cc3c(OC)cc(OC)c(OC)c3[nH]2)cc1	?	/	-5.1%[1.84 µM]	-16.0%	-5.5%	8.2µM*
CC(C)c1ccc(C(=O)Nc2nnc(S(=O)(=O)N3CCOCC3)s2)cc1	16.9µM*	/	0.3%	-1.6%	-4.5%	-8.6%
O=C1CCCN1CCC(=O)N1CCCC(CO)(Cc2ccccc2)C1 (stereo not given)	16.9µM*	/	3.55µM*	7.7%[9.26 µM]	?	?
CCn1c(C)nc2cc(C(=O)OC(C(F)(F)C(F)F)C(F)(F)C(F)F)ccc21	3.79µM*	-25.8%	?	16.4µM*	?	?
CC1CN(C(=O)N2CCC(C(=O)NC3CCCCCC3)CC2)c2cc(Cl)ccc2O1 (stereo not given)	-1.3%	/	/	/	/	/
c1ccc(Cn2ccc(-c3cnc(-c4ccccc4)s3)n2)cc1	1.9µM*	/	1.12µM*	?	1.41µM*	?
CCN(c1ccccc1)S(=O)(=O)c1ccc(NC(=S)NC(=O)c2cccs2)cc1	-0.8%	-32.0%	-4.2%	-13.9%	-2.1%	13µM*
O=C(COC(=O)c1ccc(F)cc1F)c1ccc[nH]1	19µM*	/	-2.5%	2.9%	1.3%	16.9%
SMILES	FLuc modulator	SMN2 splice up	Rab9 prom act	ELG1 genotoxic	NPC1 prom act	ELG1 repair inh
COc1cc2c(cc1NC(=O)COc1ccc(Br)cc1C)oc1ccccc12	0.8%	12.4%	/	/	/	/
COc1ccc(N(C)S(=O)(=O)c2cccc(C(=O)Nc3ccc4c(c3)OCCO4)c2)cc1	-9.0%	9.3%	-8.4%	-12.6%	0.5%	?
CC(CCC(=O)O)C1CC[C@H]2C3CCC4CC(=O)CCC4(C)[C@H]3CC(=O)C12C (stereo not given in full)	0.6%	/	-1.4%	-0.1%	-0.9%	-12.0%
COc1ccc(-n2cc(-c3ccc4c(c3)OCO4)n(CC(=O)Nc3cccc(C)c3)c2=O)cc1	-3.6%	18.2%	/	/	/	/
COc1ccc(CCNC(=O)Cn2nnc(-c3ccc(N(C)C)cc3)n2)cc1OC	16.9µM*	-57.3%	-0.4%	-0.2%	-0.2%	-1.8%
COC(=O)c1ccccc1NC(=O)/C=C/c1ccco1	15.1µM*	14.7%	27.8%	-4.5%	10.3%	?
O=C(Nc1ccc(C(=O)OCc2cc(=O)n3nc(C4CC4)sc3n2)cc1)c1ccccc1	2.5%	/	/	/	/	/
CCN(C(=O)COC(=O)c1n[nH]c2ccccc12)c1ccccc1	0.6%	/	-7.5%	-0.9%	-8.0%	2.6%
Cc1ccc(OCc2cc(C(=O)N3CCCCCCC3)no2)cc1C	?	/	?	22.4%	?	?
CCn1c(C)nc2cc(C(=O)N/N=C/c3cccc(O)c3O)ccc21	8.49µM*	/	-13.5%	?	-18.9%	?
COc1ccc2nc(NC(=O)c3ccc(-n4nc(C)cc4C)cc3)sc2c1	-0.1%	-23.4%	7.0%	10.7%	-1.8%	?
CCc1nnc(NC(=O)c2ccncc2)s1	-17.2%	-2.7%	1.4%	7.5%	-2.1%	?
CSc1cccc(NC(=S)N2CCC(c3ccccc3)C2)c1 (stereo not given)	15.1µM*	/	13.8%	13.2%	18.5%	?
O=C(NN1C(=O)/C(=C/c2cc([N+](=O)[O-])ccc2O)SC1=S)c1ccccc1O	?	/	7.8%	10.9%	-1.0%	-0.4%
C=CCOC(=O)COc1ccc2c(C)c(C)c(=O)oc2c1	19µM*	10.0%	-0.7%	1.7%	-0.1%	2.6%
CCC(C)(C)NC(=O)/C=C/c1cccs1	-12.5%	10.5%	1.4%	1.0%	0.6%	?
CC1(C)Cc2ccccc2-c2nnc(SCC(=O)N3CCN(c4ccccc4)CC3)n21	5.7%	/	1.6%	-18.5%	1.0%	14.6µM*
O=S(=O)(Cc1ccccc1)N1CCN(Cc2ccc(Br)cc2)CC1	?	/	21.1%	16.4µM*	?	?
O=C(CN1C(=O)S/C(=C/c2ccccn2)C1=O)N1CCOCC1	-1.5%	/	2.6%	3.9%	1.4%	?
CC(=O)c1sc(NC(=O)c2ccc3c(c2)OCO3)nc1C	4.78µM*	/	3.55µM*	10.3µM*	2.51µM*	?
